Rows were chosen to be rich in hits. Some 1.3% of all compounds tested hit in one or more screens of this group.
NR5A2 inv ag – NR5A2 inverse agonism in reporter assay | O00482 | HEK293T StAR-luciferase reporter, LRH-1 transfected, 24 h | inhibition, % at 3.6 µM | 360,000 compounds, 0.13% hits | AID 602396;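 active means inhibition above the mean inhibition of all tested compounds plus 3 SD, cut at about 73% in these data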;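 further: 0% = DMSO wells and 100% = reporter-only cells lacking LRH-1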
NCOA3 inh – inhibits human SRC3 coactivator; 360,000 compounds, 0.17% hits; HEK293 GAL4-SRC3 luciferase reporter, luminescence; Q9Y6Q9; inhibition, % at 3.6 µM;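 active means inhibition above a per-campaign cutoff, the mean of all compounds plus 3 SD, cut at about 60% in these data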;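 further: 0% = DMSO-treated cells and 100% = gossypol-treated cells at 36 µM; higher means less SRC3-driven luciferase light from the GAL4 reporter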
Gli-Sufu block – Gli-Sufu pathway antagonism | 340,000 compounds, 0.74% hits | inhibition, % at 5 µM | Sufu-KO-LIGHT fibroblasts, Gli luciferase reporter luminescence;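 active means inhibition above about 55%, limit read from the data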;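 further: 0% = DMSO-treated cells and 100% = wells with medium but no cells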
NCOA1 inh – human NCOA1 inhibition. 360,000 compounds, 0.12% hits. inhibition, % at 3.6 µM. HEK293 GAL4-SRC1 luciferase reporter, luminescence;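 active means inhibition above the campaign mean plus 3 SD, with each screening campaign given its own cutoff, cut at about 60% in these data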;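 further: 0% = DMSO treated cells and 100% = gossypol at 36 µM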
SRC2 inh – human SRC2 (NCOA2) inhibition; HEK293 GAL4-SRC2 luciferase reporter, luminescence; inhibition, % at 9 µM; 370,000 compounds, 0.17% hits; AID 651957;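 active means inhibition above the mean inhibition of all tested compounds plus 3 SD, set per campaign, cut at about 52% in these data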;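 further: 0% = DMSO treated cells and 100% = cells given Gossypol at 36 µM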
NR2F2 inh – NR2F2 (human) inhibition, primary screen; 370,000 compounds, 0.7% hits; inhibition, % at 8.6 µM; HEK293T NGFI-A luciferase reporter, luminescence;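 active means inhibition above a per-plate cutoff, mean inhibition of test wells between control levels plus 3 SD, cut at about 38% in these data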;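 further: cells cotransfected with COUP-TFII expression vector driving the NGFI-A reporter; 0% = median of COUP-TF2 test wells and 100% = reporter-only cells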
Gli antag conf – confirmation of Gli-SUFU pathway antagonists; 2,500 compounds, 40% hits; inhibition, % at 5 µM; Sufu-KO-LIGHT cells, Gli luciferase reporter, luminescence; shares compounds with Gli-Sufu block;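 active means mean inhibition at 5 µM reaching about 45%, limit read from the data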;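 further: plate controls were DMSO-treated cells for no effect and wells lacking cells for full effect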
SufuKO cytotox – counter-screen for Gli-SUFU antagonists: cytotoxicity; shares compounds with Gli-Sufu block; Sufu-KO-LIGHT cells cytotoxicity, ATP luminescence; 2,500 compounds, 32% hits; cytotoxicity, % at 5 µM; AID 651994;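 active means mean cytotoxicity at 5 µM above about 25%, limit read from the data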;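 further: cells exposed to compound overnight for roughly 16 to 18 hours; plate controls were DMSO wells with cells for no effect and medium without cells for full effect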
Wnt3a cs – counter-screen for Gli-SUFU antagonists: Wnt3a reporter inhibition; shares compounds with Gli-Sufu block; Wnt-LIGHT cells, Wnt3a-driven luciferase reporter, luminescence; inhibition, % at 6.25 µM; 2,500 compounds, 20% hits; AID 651995;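 active means mean inhibition above about 25%, limit read from the data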
* hit, by the source's call; x = no result shown.

SMILES | NR5A2 inv ag | NCOA3 inh | Gli-Sufu block | NCOA1 inh | SRC2 inh | NR2F2 inh | Gli antag conf | SufuKO cytotox | Wnt3a cs
COc1ccc(-c2coc3c(C(=O)Nc4cccc(C(C)=O)c4)cccc23)c(C)c1 | -4.4 | -0.3 | x | -4.8 | -17.1 | 17.5 | x | x | x
OCCC1CN(Cc2cc(F)ccc2F)CCN1CCCc1ccccc1 (stereo not drawn) | 0.2 | 10.2 | 52.6 | -35.9 | 9.3 | -14.9 | 12.6 | 17.6 | -39.6
CC(=O)/C=C1\N(C)c2ccc(C)cc2C1(C)C | -4.4 | 9.8 | 61.2* | -1.0 | 1.8 | 5.3 | 60.9* | 29.1* | 30.3*
CCn1c2ccccc2c2cc(C=NNC(=O)c3ccoc3C)ccc21 | x | x | x | x | -23.7 | -40.6 | x | x | x
CCOC(=O)C1=C(C)OC(N)=C(C#N)C1c1cc2ccccc2nc1N1CCCCC1 (stereo not drawn) | x | x | 50.4 | x | x | x | 35.1 | 15.6 | -13.9
O=C(Nc1nc(-c2cccs2)cs1)c1ccc(S(=O)(=O)N2CCCCC2)cc1 | 6.8 | 16.8 | 6.9 | -10.7 | -1.2 | 28.0 | x | x | x
CCc1ccc(CN2CCC(Oc3ccc(C(=O)N4CCCC4)cc3)CC2)cc1 | -19.0 | 4.1 | 22.5 | 4.1 | 5.9 | 19.8 | x | x | x
Cc1nnc(C)c2c(C)n(-c3ccccc3)c(C)c12 | 4.5 | -35.5 | 59.0* | -1.2 | 7.7 | -10.6 | 37.5 | 13.7 | -14.9
CCCCSc1nc2sc3c(c2c(=O)n1-c1ccc(C)cc1)CCN(C)C3 | 10.8 | -12.6 | 50.0 | -3.8 | 2.8 | -10.0 | 49.4* | 20.7 | -9.7
Cc1ccc(CNC[C@@]23CO[C@H](c4ccc(Cl)cc4)N2[C@@H](c2ccc(Cl)cc2)SC3)o1 | x | x | x | x | 18.6 | 4.7 | x | x | x
CCOc1ccc(-n2c(-c3ccc(Br)cc3)c[n+]3c2CCCCC3)cc1 | 54.5 | 42.2 | 86.1* | 10.5 | 16.1 | 25.0 | 88.2* | 46.3* | 22.6
C=CCN1C(=O)[C@@H](CC(=O)NCc2ccc(C)o2)[C@]2(C(=O)OCC)CCCCC/C=C/12 | x | x | x | x | -19.6 | 1.8 | x | x | x
COc1cc(C(=O)N/N=C(\c2ccccc2)c2ccccn2)cc(OC)c1OC | 36.1 | 57.9 | 92.5* | 39.6 | 25.2 | 16.6 | 84.3* | 37.7* | 57.3*
O=c1[nH]c(=O)n(-c2ccc(F)cc2)c2c1C(C(F)(F)F)(C(F)(F)F)N=C(c1ccc(F)cc1)N2 | 8.3 | 19.2 | 75.2* | 6.5 | -12.1 | -3.5 | 68.5* | 10.0 | 77.2*
COc1ccc(Cl)cc1C(=O)NNC(=O)CSc1nnc2ccccn12 | 12.7 | 12.3 | 53.1 | 10.8 | 8.9 | 7.1 | 18.1 | 2.0 | 17.8
CC[C@@H](C)[C@H](C(CC(=O)N1CCCC1[C@@H](OC)[C@H](C)C(=O)N[C@H](Cc1ccccc1)c1nccs1)OC)N(C)C(=O)[C@H](NC(=O)[C@@H](C(C)C)N(C)C)C(C)C (stereo partly drawn) | 32.6 | 18.8 | 54.6 | -3.1 | 18.2 | -46.2 | 69.5* | 61.8* | 40.2*
CCCC[C@@H]1C(=O)N2N=Cc3ccccc3[C@H]2N2N=Cc3ccccc3[C@@H]12 | x | x | x | x | 16.6 | 8.5 | x | x | x
O=c1cc(CSc2nnc(Nc3ccccc3)s2)nc2sccn12 | -22.8 | -26.1 | 54.9 | -20.5 | 0.6 | 12.2 | 19.3 | 18.3 | -8.6
Clc1ccc(-n2c(SCc3cccc4ccccc34)nnc2-c2ccco2)cc1 | x | x | x | x | -5.5 | 16.3 | x | x | x
COc1ccc(C(=O)CC(=O)c2ccc(C(C)(C)C)cc2)cc1 | -18.4 | -13.4 | 23.6 | -7.8 | -13.2 | 18.4 | x | x | x
O=C(CSc1nnc(-c2ccccc2)n1-c1ccccc1)NN=Cc1ccc(-c2ccccc2)cc1 | x | x | x | x | 4.3 | 1.6 | x | x | x
O=C(O)c1ccc(CSc2nnc(COc3ccccc3)o2)cc1 | 7.1 | 10.2 | 4.1 | 7.0 | 2.4 | 6.6 | x | x | x
Fc1ccc(-[n+]2nc(Nc3ccccc3)sc2-c2c(Cl)cccc2Cl)cc1 | -18.8 | 4.4 | 35.6 | -2.8 | -43.6 | -9.0 | x | x | x
COC(=O)[C@]12C[C@H](CC(=O)NCc3ccccc3)C(=O)N(Cc3ccco3)C1=C[C@H](C(C)C)O[C@@H]2C1CC1 | x | x | x | x | 11.5 | -2.9 | x | x | x
CN(C)S(=O)(=O)c1cccc(-c2nn(-c3ccccc3)cc2/C=C(/C#N)C(=O)NCc2ccco2)c1 | 8.1 | 12.6 | 82.8* | -4.9 | -0.1 | -5.3 | 30.1 | 7.5 | 14.5
SMILES | NR5A2 inv ag | NCOA3 inh | Gli-Sufu block | NCOA1 inh | SRC2 inh | NR2F2 inh | Gli antag conf | SufuKO cytotox | Wnt3a cs
CC(=Nc1ccc(C)cc1)c1sc2ccccc2c1O | -125.3 | -49.2 | 60.7* | -90.5 | -42.2 | -67.2 | -83.6 | 54.5* | 27.6*
CCn1c(=NC(=O)c2ccc(S(=O)(=O)N(C)C)cc2)sc2cccc(OC)c21 | -10.1 | 17.6 | -6.5 | 10.4 | -16.5 | -0.8 | x | x | x
O=C(O)Cc1csc(Nc2cccc(Cl)c2)n1 | -17.8 | -1.7 | 69.0* | -21.2 | -14.7 | -9.3 | 12.6 | 19.9 | -31.4
O=[N+]([O-])c1ccc(S(=O)(=O)NCCN2CCOCC2)cc1 | -0.3 | 1.3 | 9.1 | 1.7 | 1.7 | 10.5 | x | x | x
COc1ccc(N2CCc3c(C)nc4c(OC)cc(OC)cc4c32)cc1 | 25.5 | 18.8 | 54.5 | 2.7 | -152.1 | -11.5 | 27.5 | 4.8 | -42.4
COc1cccc(N(CC(=O)Nc2cccc(C(C)=O)c2)S(C)(=O)=O)c1 | 6.2 | 5.7 | 77.4* | 9.5 | -3.1 | -8.1 | 12.4 | 16.1 | -21.3
O=C(CN1CCOCCOCCOCCOCC1)Nc1ccccc1 | -14.6 | -16.6 | 95.7* | -15.0 | -10.3 | -22.7 | 20.1 | 7.5 | -32.2
COC(=O)[C@H](CC(C)C)N(CCCc1cn(Cc2ccccc2)nn1)S(=O)(=O)c1ccc(F)cc1Br | x | x | x | x | -3.5 | -3.0 | x | x | x
CC(C)N(Cc1ccccc1)S(=O)(=O)c1ccc(F)cc1 | -13.7 | 9.5 | 59.4* | 7.2 | 22.4 | 1.8 | 48.7* | 33.6* | 32.8*
Cc1ccc(NC(=O)CC(NCC2CCCO2)C(=O)O)cc1C (stereo not drawn) | 10.5 | -16.4 | 56.9* | -6.2 | -14.1 | 5.6 | 20.6 | -2.1 | 13.6
CCOC(=O)Cn1c(Br)nc2c1c(=O)[nH]c(=O)n2C | -1.7 | -3.7 | 98.8* | 0.2 | 3.3 | 9.8 | 11.5 | 7.4 | -15.2
O=C(Nc1ccc2c(c1)Cc1ccccc1-2)NC1CCCCN(Cc2cccc(Cl)c2)C1=O (stereo not drawn) | x | x | x | x | -11.2 | -7.5 | x | x | x
CC1CN(CCOc2cccc(Oc3ccccc3)c2)CC(C)O1 (stereo not drawn) | -8.2 | 4.5 | 52.1 | -30.2 | 20.0 | 13.0 | 14.5 | 14.0 | -8.7
COc1cc(NC(=S)NCCN2CCOCC2)cc(OC)c1OC | 3.5 | 3.2 | 50.9 | -6.2 | 14.9 | 11.9 | 24.3 | 3.1 | 1.8

Bioassay records from PubChem BioAssay.
